# Screens deposited in PubChem BioAssay by National Center for Advancing Translational Sciences (NCATS).
# Rows were chosen to be rich in hits. Some 3% of all compounds tested hit in one or more screens of this group.
# Tau fluor cs: Counterscreen qHTS for Inhibitors of Tau Fibril Formation, Fluorescence Polarization | tau K18 P301L Alexa594 fluorescence, heparin fibrillization | Potency, µM (highest dose often 57.7 µM), without a hit: top-dose activity change, negative = decrease | actives 0.93% (n = 280,000) | AID 1463, 2008; note: potency is the fitted concentration of half-maximal effect; nearly all actives have a fitted effect of over 55% in size
#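 Human tau K18 P301L (15 uM unlabeled, 0.24 uM Alexa 594-labeled) in 100 mM sodium acetate pH 7 with 20 uM heparin, 6 hr at 37 C. ThT 30 uM added, 1 hr ambient; Alexa 594 FP and total fluorescence read at 555/632 nm.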
# FBPA coupling cs: qHTS Assay for Inhibitors of Fructose-1,6-bisphosphate Aldolase from Giardia Lamblia: Coupling assay counterscreen; coupling enzyme system counterscreen, AmpLite Red fluorescence; actives 0.67% (n = 290,000); AID 2472, 2010; activity change, negative = inhibition, % at 58.2 µM, hits read low; in the data active = activity change below about -30%
#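 Final compound at 57.5 uM, incubated 10 min at RT with coupling enzyme reagent (glyceraldehyde-3-phosphate), then 20 min with substrate and AmpLite Red detection. Fluorescence read at 525/598 nm; tests interference with the coupling assay, not aldolase inhibition.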
# Tau ThT inhib: qHTS for Inhibitors of Tau Fibril Formation, Thioflavin T Binding. Microtubule-associated protein tau (Homo sapiens), P10636. recombinant tau K18 P301L, heparin-induced fibrillization, ThT fluorescence. Potency, µM (doses to about 57.4 µM), for inactives: at the highest dose activity, negative = inhibition, most hits filed as inhibitors. actives 2.1% (n = 270,000). AID 1460, 2008; note: potency is the fitted concentration of half-maximal effect; nearly all actives have a fitted effect of over 55% in size
# Target sequence (P10636 561-689 P618L limits assumed): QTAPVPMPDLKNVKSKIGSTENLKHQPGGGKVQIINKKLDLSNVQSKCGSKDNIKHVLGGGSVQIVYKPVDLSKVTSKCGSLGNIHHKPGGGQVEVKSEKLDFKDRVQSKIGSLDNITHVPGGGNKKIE
#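 ThT emission at 510 nm, taken 1 hr after adding 30 uM dye, quantifies aggregates formed when 20 uM heparin acts on human tau K18 P301L for 6 hr at 37 C.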
# JMJD2E inh: qHTS Assay for Inhibitors of Human Jumonji Domain Containing 2E (JMJD2E). JMJD2E catalytic domain, FDH-coupled NADH fluorescence (FDH is formaldehyde dehydrogenase). Potency, µM (top dose mostly 57.1 µM), inactives show at the top dose activity change, negative = inhibition, actives largely listed as inhibitors. actives 1.6% (n = 230,000); active = well fitted inhibition curve with a large enough effect, not every such curve was filed as active; inconclusive = small, poorly fitted or top-dose-only effect, or another doubt; inactive = no such curve, though single readings can be large or run the other way;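 note: potency is the fitted concentration of half-maximal effect; 0% = wells with enzyme and -100% = buffer wells without enzyme; nearly all actives have a fitted effect of over 50% in size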
# Target sequence (B2RXH2 1-337 limits assumed): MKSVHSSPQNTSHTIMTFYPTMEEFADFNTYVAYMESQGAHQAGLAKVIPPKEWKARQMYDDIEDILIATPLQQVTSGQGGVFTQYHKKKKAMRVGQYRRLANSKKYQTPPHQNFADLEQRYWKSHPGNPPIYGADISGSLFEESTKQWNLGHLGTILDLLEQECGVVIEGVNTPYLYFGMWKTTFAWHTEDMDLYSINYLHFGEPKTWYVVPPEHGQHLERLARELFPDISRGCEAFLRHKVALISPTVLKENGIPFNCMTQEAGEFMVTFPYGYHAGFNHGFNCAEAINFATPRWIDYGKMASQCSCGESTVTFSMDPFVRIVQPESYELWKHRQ
# Tau FP inhib: qHTS for Inhibitors of Tau Fibril Formation, Fluorescence Polarization; Microtubule-associated protein tau (Homo sapiens), P10636; K18 P301L tau heparin fibrillization, Alexa594 FP, 6 h; Potency, µM (titrated, usually from 57.7 µM), inactives show top-dose activity, negative = inhibition, usual class: inhibitors; actives 0.39% (n = 280,000); AID 1468, 2008; note: potency is the fitted concentration of half-maximal effect; nearly all actives have a fitted effect of over 55% in size
#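 Human tau K18 […] P301L fragment, 15 uM unlabeled plus 0.24 uM Alexa 594-labeled tau (final), with compound and 20 uM heparin in 100 mM sodium acetate pH 7; 6 hr at 37 C, then Alexa 594 FP read.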
# * hit, by the source's call; ? = inconclusive; . = not tested or not shown; ! = not active in a repeat; [ ] = dose if it differs, or a comment. Unless noted, calls come from the whole dose curve; as a rule, active = well fitted curve in the direction sought with a large enough effect; inconclusive = small, poorly fitted or top-dose-only effect, or another doubt; inactive = no such curve, though single readings can be large; an effect the other way counts as inactive or inconclusive. Unless noted, % is set by controls: 0 for no effect and ±100 for the full control effect.
SMILES,Tau fluor cs,FBPA coupling cs,Tau ThT inhib,JMJD2E inh,Tau FP inhib
CC(=O)c1ccc(NC(=O)CC2Nc3cccc4cccc(c34)NC2=O)cc1 (stereo unspecified),25µM*[quencher],-31*,14µM*,?,?
COC(=O)CCC(=O)OC1(C)C(=O)C=C2C=C(C3CC3)N(c3ccc(OC)cc3)C=C2C1=O (stereo unspecified),-8%[11.6 µM],-41*,?,?,-4%[11.6 µM]
COc1cc(-c2nc(-c3ccccc3)c(-c3ccc(Br)cc3)[nH]2)cc(OC)c1O,11µM*[quencher],.,?,.,4%
COc1ccc2ccc3c(c2c1)N=CC1(O3)N(C)c2ccccc2C1(C)C (stereo unspecified),?,2,10µM*,14µM*,22µM*
Cc1cc(C)c(NC(=O)COCc2cc(-c3cccs3)on2)c(C)c1,-14%,.,-11%,.,-6%
Cc1c(C(=O)Nc2nc3ccccc3[nH]2)oc2ccccc12,-19%,-1,-7%,3.2µM*,1%
COc1ccc(C(=O)Nc2ccc(N3CCN(C)CC3)cc2)cc1[N+](=O)[O-],-1%,-3,-13%,-1%,13%
COc1ccc(Cn2cc(S(=O)(=O)c3ccc(C)cc3)c(=O)c3cc(F)ccc32)cc1,-12%,.,-3%,.,-16%
O=C(N=Nc1c(O)n(Cc2ccccc2)c2ccccc12)c1ccncc1,-11%,2,16µM*,3%,1%
C/C(=N\Nc1nnc2c3ccccc3n(C)c2n1)c1ccc(C)o1,-9%,3,14µM*,-2%,5%
CCn1cc(S(=O)(=O)c2ccccc2)c(=O)c2cc(F)c(N3CCCCCC3)cc21,-4%,.,-8%,.,-2%
CCOc1ccc2nc(N3C(=O)CNC3=S)sc2c1,10%[0.0958 µM],2,.,12%,-4%[0.0958 µM]
CCOc1cc(C2Sc3ccccc3NC3=C2C(=O)c2ccccc23)ccc1O (stereo unspecified),10µM*[quencher],.,10µM*,.,?
CCc1nc(SC)ncc1C(=O)N1CCN(c2cc(C)ccc2C)CC1,1%,.,-16%,.,3%
O=C1NC(=S)S/C1=C\c1ccc(SCc2ccccc2)o1,?,5,10µM*,-1%,-6%
CO[C@@H](CCO)C[C@H]1O[C@H](C(=O)OC(C)C)CC[C@@H]1C,3%,0,5%,15%,?
O=C(NCc1ccco1)C1CCN(C(=O)N2CCOc3ccc(Cl)cc32)CC1,?,.,20µM*,.,?
CCN(CC)C(=O)Cn1c(=O)n(-c2ccc(Cl)cc2)c(=O)c2c3c(sc21)CCCCC3,-1%,.,-15%,.,?
COc1ccc(-c2[nH]c(-c3ccc(Cl)cc3)nc2SCC(=O)NCC2CCCO2)cc1 (stereo unspecified),13µM*[quencher],.,?,.,9%
Oc1ccc(-c2n[nH]c(C(F)(F)F)c2-c2ccccc2)c(O)c1,?,-2,5%,-6%,8%
COc1ccc(NC(=O)c2c(NCc3cccs3)sc3c2CCCCC3)cc1,?,.,?,.,-11%
CCOc1cc(OCC)cc(C(=O)Nc2cccc(-c3nc4ccccc4[nH]3)c2)c1,?,.,-19%,.,?
CCOC(=O)c1cc(C)n(Cc2cccc(OC)c2OC)c1C,-19%,-1,?,-3%,-15%
COc1ccc(-n2nnnc2SCC(=O)Nc2ccccc2N2CCOCC2)cc1OC,-17%,9,10µM*,10%,-80%
CCCCC(=O)Nc1cc(OC)c(NC(=O)C2CCCCC2)cc1OC,-16%,-2,-7%,3%,-3%
SMILES,Tau fluor cs,FBPA coupling cs,Tau ThT inhib,JMJD2E inh,Tau FP inhib
Cn1nnc2c(NCc3ccc(Cl)cc3)ncnc21,2%,.,-3%,.,-2%
NC(Cc1ccc(O)c(O)c1)C(=O)O (stereo unspecified),18µM*[quencher],-30*,11µM*,?,25µM*
COc1ccc(N2C(=O)C(Cl)=C(N3CCCC(C)C3)C2=O)cc1 (stereo unspecified),?,-1,16µM*,-2%,28µM*
COC(=O)c1cc(NC(=O)c2cccc(C(F)(F)F)c2)c(=O)oc1C/C=N/OCc1cccc(Cl)c1Cl,-26%,-1,?,20µM*,-5%
O=[N+]([O-])c1ccc(N2CCOCC2)nc1,4%,3,-14%,16%,3%
O=C(COc1ccccc1)NCC(=O)N/N=C/c1ccc(O)cc1O,4%,2,-8%,14µM*,?
Nc1ccc(N=Nc2ccccc2)c2cccnc12,.,-1,.,.,.
CCOC(=O)c1ccc(Nc2ncccc2[N+](=O)[O-])cc1,-29%,0,2.2µM*,-52%,-3%
Clc1cccc(Cl)c1C1Nc2cccc3cccc(c23)N1,.,-3,.,.,.
Nc1ccc(C(=O)O)c(O)c1,?,-6,?,7.1µM*!,-4%
CCC1CCCCN1Cc1cn2c(-c3ccc(Br)cc3)nnc2s1 (stereo unspecified),-6%,.,-5%,.,-2%
O=C(C1=C[C@@H]2[C@H]3C(=O)N(c4ccccc4Cl)C(=O)[C@H]3[C@@H](C(=O)c3ccc(Cl)cc3)N2C=C1)c1ccccc1,?,-19,22µM*,?,-9%
Cc1ccc(C)c(N2CCN(C(=O)CCc3nnc4n(C)c(=O)c5ccccc5n34)CC2)c1,-16%,.,-15%,.,0%
O=C(NCCn1cc(SCc2ccc(F)cc2)c2ccccc21)c1cccs1,7.9µM*[quencher],.,?,.,-5%
COc1ccc(CNc2oc(/C=C/c3cc(OC)c(OC)c(OC)c3)nc2C#N)cc1,?,.,-14%,.,?
